{"source": "PubChem BioAssay (NCI)", "note": "This is part of a sample that, as a whole, favours compounds with a hit. Of some 83,000 tested, about 20% had one in any assay.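 The endpoint reported here, percent growth, reads 100 for growth as untreated, 0 for no net growth and -100 for all cells dead.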 Active and inactive are the calls of the source. How the source made its calls: active means growth percent below 10; inactive means the rest.", "data": [{"test_system": "NCI-H23 lung", "experiment": "NCI-60 one-dose screen, 48 h (100 = growth as untreated, 0 = no growth, -100 = all killed)", "details": "10 µM", "values": [{"compound": "CCCCCCCCCCC1CO1", "note": "(centres undefined)", "growth": "106% (inactive)"}, {"compound": "CC(=Nc1ccccc1)C1=C(O)C(Cc2cccc(F)c2)NC1=O", "note": "(centres undefined)", "growth": "17.1% (inactive)"}, {"compound": "O=[N+]([O-])c1ccc(S(=O)(=O)NN=C2CCCCC2)cc1", "growth": "104% (inactive)"}, {"compound": "CC(=O)OCC(=O)[C@@]1(O)CC[C@H]2[C@@H]3CC[C@@H]4C[C@H](O)CC[C@]4(C)[C@H]3C(=O)C[C@@]21C", "growth": "103% (inactive)"}, {"compound": "O=c1[nH]nc(SC2CCCCC2)c(=O)[nH]1", "growth": "91.3% (inactive)"}, {"compound": "O=P(O)(O)OCC(O)CO", "note": "(centres undefined)", "growth": "107% (inactive)"}, {"compound": "COc1cccc(/C=N/NC(=S)NC2CC3CCC2C3)c1O", "note": "(centres undefined)", "growth": "71% (inactive)"}, {"compound": "CCn1c(=O)n(C)c2c(=O)n(C)c(=O)n(C)c21", "growth": "98.9% (inactive)"}, {"compound": "O=C(O)CNC(=O)c1ccccc1", "growth": "107% (inactive)"}, {"compound": "CC(=O)c1ccc(N=C(C#N)C2=C(O)c3ccccc3C2=O)cc1", "growth": "104% (inactive)"}, {"compound": "O=[N+]([O-])c1cccc(N=Nc2ccc(O)cc2O)c1", "growth": "74.3% (inactive)"}, {"compound": "COc1ccc(-c2cc3c(nn2)-c2ccccc2C3=O)cc1", "growth": "68.5% (inactive)"}, {"compound": "COc1cc2nn(-c3ccccc3N)nc2cc1OC", "growth": "94.3% (inactive)"}, {"compound": "CC1CC(O)C2C3(C)CCCC2(COC3=O)C12CCC1(CCOC1=O)O2", "note": "(centres undefined)", "growth": "109% (inactive)"}, {"compound": "NC(=S)N/N=C/c1ccc(N)cc1", "growth": "89.5% (inactive)"}, {"compound": "O=C(O)COCC(=O)O", "growth": "105% (inactive)"}, {"compound": "S=C1CCCCCN1", "growth": "105% (inactive)"}, {"compound": "O=c1[nH][nH]c(=O)c2cc([N+](=O)[O-])ccc12", "growth": "101% (inactive)"}, {"compound": "CC(=O)OCCO", "growth": "108% (inactive)"}]}]}
